# TCR act = Activators of T cell receptors: qHTS campaign; primary human leukocytes, anti-CD3, IL-2 HTRF, 48 h; Potency, µM (top dose mostly 9.22 µM), for the others: at the top dose activation of IL-2 secretion, usual class: activators; 330,000 tested, under 10 active; also: % of control where 0% means no effect
#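 Using a-CD3 beads without co-stimulation, primary human leukocytes were exposed to compounds for 48 hr. An HTRF IL-2 kit measured the cytokine, with europium-to-d2 energy transfer producing emission at 665nm upon 320nm excitation.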
# A-T KAP1 phos = qHTS Assay for Identifying a Potential Treatment of Ataxia-Telangiectasia; 320,000 compounds, 0.19% hits; Potency, µM (doses to about 57.5 µM), inactives show top-dose activation, usual class: activators; F2112 A-T fibroblasts, KAP-1 phosphorylation AlphaLISA; neocarzinostatin DNA damage 30 min before lysis; also: potency is read from the fitted curve at half-maximal effect; % of control where 0% means no effect; nearly all actives have a fitted effect of over 45% in size
#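 hTERT-immortalized A-T patient fibroblasts (F2112), 500 cells/well in OPTI-MEM, 1% FBS, got compounds for 60 min, then NCS for 30 min at 37C. Lysates were then assayed for phospho-KAP-1 by AlphaLISA (anti-pKAP1 donor, anti-KAP1 acceptor beads), 6 hr at 25C.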
# Mito fusion yeast = qHTS Assay for Small Molecule Inhibitors of Mitochondrial Division or Activators of Mitochondrial Fusion | 320,000 compounds, 0.23% hits | Potency, µM (titrated, usually from 46.1 µM), for the others: top-dose growth rescue (activation), actives largely listed as activators | AID 485298, 2010 | S. cerevisiae fusion-defective mutant growth rescue, CellTiterGlo 48 h; also: potency is read from the fitted curve at half-maximal effect; % of control where 0% means no effect; nearly all actives have a fitted effect of over 45% in size
#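 Growth-rescue viability read-out: after 48 h at the non-permissive 37C in glycerol/ethanol YPEG, yeast mitochondrial fusion mutants are measured by CellTiterGlo luminescence; compounds (23 nl pinned per well) restoring growth score as division inhibitors or fusion activators.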
# ClpP mod = qHTS Assay for Activators of ClpP. AID 651965, 2013. ATP-dependent Clp protease proteolytic subunit (Bacillus subtilis (strain 168)), P80244. 340,000 compounds, 1.9% hits. Potency, µM (top dose mostly 57.5 µM), inactives show at the top dose activity change, negative = active. purified B. subtilis ClpP, FRET peptide cleavage, 20 min; active = well fitted falling curve with a large enough effect; inconclusive = small, poorly fitted or top-dose-only effect; inactive = no such curve, though single readings can be large or run the other way; also: potency is read from the fitted curve at half-maximal effect; the source files actives as falling curves though it sought activators and does not explain the sign; nearly all actives have a fitted effect of over 65% in size
# Target sequence (P80244 whole entry, looked up): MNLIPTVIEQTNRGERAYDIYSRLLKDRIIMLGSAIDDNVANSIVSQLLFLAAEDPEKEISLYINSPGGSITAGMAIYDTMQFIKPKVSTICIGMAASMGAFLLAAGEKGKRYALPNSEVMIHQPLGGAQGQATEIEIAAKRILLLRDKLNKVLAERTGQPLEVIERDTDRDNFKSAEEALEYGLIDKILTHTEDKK
#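 ClpP 10 microg/mL final, pH 8 Tris/KCl buffer with BSA, glycerol, Tween-20; compound pinned in; FRET-FV substrate; RT 20 min; Ex320/Em430; ΔFRET vs ADEP 5.8 microM, DMSO, no enzyme.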
# MBNL1 CUG block = qHTS Assay for Inhibitors of MBNL1-poly(CUG) RNA binding | Potency, µM (series often up to 57.5 µM), for inactives: at the highest dose activity change, negative = inhibition, actives largely listed as inhibitors | 280,000 compounds, 0.036% hits | TR-FRET MBNL1-His/biotin-(CUG)12 binding, 665/545 ratio; active = well fitted inhibition curve with a large enough effect in the signal ratio, with a control signal flat, not every such curve was filed as active; inconclusive = small, poorly fitted or top-dose-only effect, or effect the other way, or a change in a side signal; inactive = no such curve, though single readings can be large or run the other way; the % refers to the signal ratio; also: potency is read from the fitted curve at half-maximal effect; % is scaled to controls: 0 for no effect and ±100 for the full control effect
# Target sequence (Q9NR56 whole entry, looked up): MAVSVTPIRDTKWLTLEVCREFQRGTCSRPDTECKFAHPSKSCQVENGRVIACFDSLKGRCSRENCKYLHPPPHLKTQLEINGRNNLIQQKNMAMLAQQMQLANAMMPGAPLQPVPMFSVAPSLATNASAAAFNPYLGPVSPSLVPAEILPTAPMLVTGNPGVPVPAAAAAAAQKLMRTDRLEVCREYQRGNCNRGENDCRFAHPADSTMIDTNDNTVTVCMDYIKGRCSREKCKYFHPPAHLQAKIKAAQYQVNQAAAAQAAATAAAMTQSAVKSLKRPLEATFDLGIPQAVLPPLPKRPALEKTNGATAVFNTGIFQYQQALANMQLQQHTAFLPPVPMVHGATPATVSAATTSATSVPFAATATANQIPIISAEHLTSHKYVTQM
#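 MBNL1-His + Biotin-(CUG)12, cpd titration 92 nM–58 uM; Tb anti-His Ab 0.055 ng/ul, SA-XL665 5 nM (final); 60 min RT; ratiometric 665/545 nm, Ex 340 nm; normalized to buffer and full-complex controls.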
# Glioma ERSR ind = qHTS for Inducers of the Endoplasmic Reticulum Stress Response (ERSR) in Human Glioma: qHTS; AID 602332, 2012; U87-MG GRP78 promoter luciferase reporter, 16 h; 420,000 compounds, 0.02% hits; Potency, µM, for inactives: at the highest dose activation, usual class: activators; also: potency is read from the fitted curve at half-maximal effect; series mostly up to about 76 µM; % of control where 0% means no effect; nearly all actives have a fitted effect of over 35% in size
#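 ERSR induction read as luciferase luminescence (Bright-Glo, 10 min at room temperature) in stably transfected human U87-MG glioma cells exposed to compounds for 16 h, using GRP78 as sensor.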
# * hit, by the source's call; u = inconclusive; x = no result given; ! = a repeat was not active; [ ] = dose if it differs, or a comment. Shown are actives, neighbours in structure and some others; about 1.8% of the full set was active somewhere. Unless noted, calls follow the shape of the dose curve; as a rule, active = well fitted curve in the direction sought with a large enough effect; inconclusive = small, poorly fitted or top-dose-only effect, or another doubt; inactive = no such curve, though single readings can be large; an effect the other way counts as inactive or inconclusive.
SMILES,TCR act,A-T KAP1 phos,Mito fusion yeast,ClpP mod,MBNL1 CUG block,Glioma ERSR ind
COC(CNC(=O)c1c[nH]c2ccc(S(=O)(=O)N3CCOCC3)cc2c1=O)OC,6%,-7%,-3%,4%,-8%,-2%
Cc1ncc2c(c1CNC(=O)c1cncs1)CCN(C(=O)c1ccc(-c3ccccc3)cc1)C2,x,x,x,x,x,0%
COc1cc(C(=O)Nc2ccc(-c3nc4cc(C)ccc4o3)c(O)c2)cc(OC)c1OC,-9%,0%,2%,28µM*,5%,-3%
CCOC(=O)CNc1c(-c2ccc(OC)cc2)nc2ccc(Cl)cn12,0%[46.1 µM],4%,28%,-9%,u,3%
COc1ccc(Cl)cc1N1C(=O)[C@@H]2C[C@H]1CN2Cc1nc2ccccc2nc1C,x,x,x,x,x,-4%
COC(=O)c1cc2ccccc2c(-c2c(OC)c(C(=O)OC)cc3ccccc23)c1OC,-1%,-6%,-2%,25µM*,0%,-6%
O=C(CCC1CCN(Cc2ccccc2)CC1)c1ccc2c(c1)NCCCC2,x,x,x,x,x,-4%
Cc1cccc(NC(=O)c2cnc3sccn3c2=O)n1,4%,x,x,-7%,x,1%
O=C(NCC(c1cccs1)N1CCc2ccccc21)c1ccccc1 (stereo unspecified),-3%,11%,u,-2%,x,-1%
Cc1cc(F)ccc1S(=O)(=O)Nc1ccccc1C(=O)Nc1ccccc1-c1nc2ccccc2[nH]1,0%[46.1 µM],1%,15%,32µM*,x,-1%
O=C(OCc1ccccc1)c1cccc(-c2nnc(-c3ccccc3)o2)c1,-3%,14%,9%,35µM*,-4%,-10%
COc1ccc(-c2nnc(SCC(=O)Nc3nc4ccccc4s3)n2C)cc1,-2%,2%,0%,-1%,5%,4%
COC(=O)c1c(C)oc(C)c1S(=O)(=O)N1CCCCC1,-23%,1%,4%,18µM*,x,-5%
CCOc1ccc(S(=O)(=O)N2CC(=O)Nc3ccccc32)cc1,3%,-3%,8%,32µM*,1%,-2%
CN(C)C(CNC(=O)c1ccco1)c1cccs1 (stereo unspecified),1%,-1%,-1%,11µM*,x,4%
O=C(NCc1ccco1)c1ccc(-c2ccc(F)c(F)c2)c2ccoc12,x,x,x,35µM*,x,-1%
Cc1ccc(C)c(NC(=O)c2ccc(OCc3c(C)noc3C)cc2)c1,-1%,4%,19%,32µM*,x,2%
O=C(NCCc1cccs1)C1CC(c2cccc(F)c2)=NO1 (stereo unspecified),-3%,40µM*,u,5%,-9%,3%
Cc1c(C)c2cc(Cl)c(O)c(CN3CCN(C)CC3)c2oc1=O,-13%,13%,-2%,16%,u,-1%
COc1ccc(CCSc2n[nH]c(C(C)C)n2)cc1,x,x,x,0%,x,1%
COc1ccc2cc3cc(C(=O)NCc4ccccc4OC)oc3nc2c1,x,x,x,4%,x,-3%
Cc1[nH]n2c(=O)c3c(nc2c1-c1ccccc1)CCC3,0%,2%,-2%,32µM*,-4%,-4%
Cn1c(=O)n(C)c2cc(S(=O)(=O)Nc3ccccc3C(=O)O)ccc21,-1%,-5%,-1%,u,-10%,-2%
COc1cccc(C(=O)Nc2ccc(-c3nc4ccccc4o3)c(O)c2)c1,-5%,4%,22%,28µM*,u,u
O=C1c2ccccc2N2C(=O)c3ccccc3C2N1O (stereo unspecified),4%,-12%,2%,-1%,-5%,1%
SMILES,TCR act,A-T KAP1 phos,Mito fusion yeast,ClpP mod,MBNL1 CUG block,Glioma ERSR ind
O=c1[nH]ncc(N2CCN(C(c3ccccc3)c3ccccc3)CC2)c1Cl,7%[46.1 µM],5%,u,28µM*,x,-2%
O=C(CSc1nc(C2CC2)nc2ccccc12)N1c2ccccc2Sc2ccccc21,-6%,-4%,20%,13µM*,-4%,-6%
Cc1ccc(C2CC(=O)Oc3cc(C)c(Cl)cc32)cc1 (stereo unspecified),x,x,x,x,x,-2%
O=C(Nc1nnc(-c2cccs2)o1)c1cc(-c2ccccc2)nc2ccccc12,-3%,12%,13µM*,-11%,11%,-2%
Cn1c(CCNC(=O)C2CC23CCN(C(=O)C2=CCCC2)CC3)nc2ccccc21 (stereo unspecified),x,x,x,x,x,-2%
COc1ccc(C2=NN3C(=O)c4c(ccc(OC)c4OC)C3C2)cc1 (stereo unspecified),2%,-4%,5%,-5%,u,5%
N#C/C(=C\c1ccc(OC(=O)c2cccs2)cc1)c1nc2ccccc2[nH]1,0%[46.1 µM],x,8%,28µM*,0%,6%
Cc1ccc2oc(-c3cccc(NC(=O)COc4ccc(Cl)cc4)c3C)nc2c1,x,x,x,4%,x,-3%
c1coc(C2Nc3ccccc3-c3nc4ccccc4n32)c1 (stereo unspecified),-1%,5%,4%,2.8µM*,6%,2%
CSc1nnc(-c2cccn(Cc3ccccc3)c2=O)o1,-1%,5%,16%,x,u,-3%
Cc1c(C(=O)O)cccc1-c1ccc(/C=N/Nc2ccc(Br)cc2)o1,1%[46.1 µM],19%,20µM*,-14%,15%,1%
CC[C@H](C)[C@H](NC(=O)[C@H](Cc1ccc(O)cc1)NC(=O)[C@H](Cc1cnc[nH]1)NC(=O)[C@H](CCCNC(=N)N)NC(=O)[C@H](CC(C)C)NC(=O)[C@H](C)NC(=O)[C@H](CO)NC(=O)[C@H](Cc1ccc(O)cc1)NC(=O)[C@H](Cc1ccc(O)cc1)NC(=O)[C@H](CCCNC(=N)N)NC(=O)[C@H](C)NC(=O)[C@H](CCSC)NC(=O)[C@H](CC(=O)O)NC(=O)[C@H](CCC(=O)O)NC(=O)[C@H](C)NC(=O)[C@@H]1CCCN1C(=O)[C@H](C)NC(=O)[C@H](CC(=O)O)NC(=O)[C@H](CCC(=O)O)NC(=O)CNC(=O)[C@@H]1CCCN1C(=O)[C@H](CC(N)=O)NC(=O)[C@H](CC(=O)O)NC(=O)[C@@H]1CCCN1C(=O)[C@H](CCCCN)NC(=O)[C@H](CO)NC(=O)[C@@H]1CCCN1C(=O)[C@@H](N)Cc1ccc(O)cc1)C(=O)N[C@@H](CC(N)=O)C(=O)N[C@@H](CC(C)C)C(=O)N[C@@H](CC(C)C)C(=O)N[C@H](C(=O)N[C@@H](CCCNC(=N)N)C(=O)N1CCC[C@H]1C(=O)N[C@@H](CCCNC(=N)N)C(=O)N[C@@H](Cc1ccc(O)cc1)C(N)=O)[C@@H](C)O,x,x,x,x,x,-5%
CCC1(C)Cc2c(sc3nc(NC)n(C)c(=O)c23)CO1 (stereo unspecified),8%,9%,u,14µM*,u,3%
COc1cc2c(cc1OC)/C(=C/c1ccc(N(C)C)cc1)C=C2,x,x,x,1%,x,4%
COc1ccc(Cn2c(=O)[nH]c3cc(C(=O)NCCCN4CCCC4)ccc3c2=O)cc1,9%,0%,0%,-16%,0%,-4%

# From PubChem
